Compound activity: PubChem BioAssay, The Scripps Research Institute Molecular Screening Center
This is a sample that favours compounds with a hit; in the whole collection about 2.3% have one here.
CHO-K1 Ca ag – counter-screen for M1 agonists: effect in parental CHO-K1 cells; Fluo-8 calcium fluorescence; scaled to maximal ATP response, vehicle zero; activation, % at 3 µM; actives 0.48% (n = 360,000); in the data active means activation above about 15%;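 further: untransfected CHO-K1 host cells lacking M1 receptor as counterscreen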
CHRM1 PAM – human M1 muscarinic receptor positive allosteric modulators, primary screen, CHO-K1 cells, Fluo-8 calcium fluorescence, 1536-well. Muscarinic acetylcholine receptor M1 (Homo sapiens), P11229. CHO-K1 hM1, ACh EC20; 0% = ACh EC20, 100% = maximal ACh. activation, % at 3 µM. actives 0.088% (n = 360,000). AID 588819, 2011; in the data active means activation above about 19%, passing the limit was not always enough
Target sequence (P11229 whole entry, looked up): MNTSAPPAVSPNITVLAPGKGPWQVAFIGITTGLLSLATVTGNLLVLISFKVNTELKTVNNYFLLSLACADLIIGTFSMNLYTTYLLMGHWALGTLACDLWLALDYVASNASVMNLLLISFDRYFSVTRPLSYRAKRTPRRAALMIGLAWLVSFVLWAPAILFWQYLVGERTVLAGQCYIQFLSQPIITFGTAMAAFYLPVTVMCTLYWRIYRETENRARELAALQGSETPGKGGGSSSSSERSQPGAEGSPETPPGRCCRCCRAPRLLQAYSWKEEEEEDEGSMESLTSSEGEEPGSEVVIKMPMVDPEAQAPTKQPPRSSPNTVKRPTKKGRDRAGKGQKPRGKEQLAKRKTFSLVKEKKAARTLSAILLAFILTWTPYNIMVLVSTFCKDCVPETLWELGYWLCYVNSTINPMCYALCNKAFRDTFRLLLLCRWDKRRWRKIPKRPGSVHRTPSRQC
M1 antag – human M1 muscarinic receptor antagonists, primary screen, CHO-K1 cells, Fluo-8 calcium fluorescence, 1536-well; inhibition, % at 3 µM; AID 588852, 2011; CHO-K1 hM1, ACh EC80 antagonist; actives 1.3% (n = 360,000);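 active means percent inhibition above its own plate's cutoff, namely the mean of that plate's compound wells plus 3 SD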;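 further: peak over basal fluorescence ratio during 140 s after agonist addition; 0% = ACh EC80 plus DMSO and 100% = DMSO alone without agonist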
M1 ag – human M1 muscarinic receptor agonists, primary screen, Fluo-8 calcium fluorescence, CHO-K1 cells, HTS | Muscarinic acetylcholine receptor M1 (Homo sapiens), P11229 | CHO-K1 hM1, agonist mode; 0% DMSO, 100% acetylcholine EC100 | activation, % at 3 µM | actives 0.33% (n = 360,000);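 active means activation above the run's mean compound activation plus 3 SD, cut at about 16% in these data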;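 further: peak over basal fluorescence ratio within a 140 s kinetic read after compound addition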
CHO-K1 Ca antag – counter-screen for M1 antagonists: effect in parental CHO-K1 cells. ATP-induced calcium, Fluo-8 fluorescence. inhibition, % at 3 µM. actives 0.6% (n = 360,000);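 active means inhibition above a per-plate cutoff, the plate's mean sample inhibition plus 3 SD, cut at about 24% in these data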;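 further: 0% = DMSO plus EC80 ATP and 100% = DMSO alone without ATP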
M1 PAM parental – nonselective calcium activators in parental CHO-K1 cells, primary screen, counter-screen for M1 PAM project, cell-based, Fluo-8 calcium fluorescence, full deck, 1536-well. ATP EC20; 0% at ATP EC20, 100% at ATP max. activation, % at 3 µM. actives 0.02% (n = 360,000);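 active means activation above the run cutoff, the mean activation of all test compounds plus 3 SD, cut at about 40% in these data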;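 further: peak over basal fluorescence ratio in a 140 s read after ATP addition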
Numbers without * were called inactive.

What do the screens show for `S=C(NCCc1ccccc1)Nc1cccc2cnccc12`?
CHO-K1 Ca ag: 12.0; CHRM1 PAM: -1.5; M1 antag: 28.1; M1 ag: 1.3; CHO-K1 Ca antag: 32.5*; M1 PAM parental: -23.4

Results for Cc1ccc(S(=O)(=O)c2nnn3c2nc(NCCCN2CCCC2=O)c2ccccc23)cc1C ?
CHO-K1 Ca ag: 2.1; CHRM1 PAM: -6.1; M1 antag: 12.8; M1 ag: -5.2; CHO-K1 Ca antag: -2.2; M1 PAM parental: -18.4

What do the screens show for `O=C(NCC1CCCO1)C(c1ccc(F)cc1)N(C(=O)Cn1nnc(-c2ccc(F)cc2)n1)c1cccc(O)c1` (stereo not drawn)?
CHO-K1 Ca ag: 9.8; CHRM1 PAM: -9.0; M1 antag: 35.5*; M1 ag: 0.4; CHO-K1 Ca antag: 2.2; M1 PAM parental: 2.5

Results for COc1ccc(C2(C)NC(=O)N(CC(=O)N3CCc4ccccc43)C2=O)cc1OC (stereo not drawn) ?
CHO-K1 Ca ag: -0.5; CHRM1 PAM: 2.5; M1 antag: 1.0; M1 ag: -3.0; CHO-K1 Ca antag: -14.7; M1 PAM parental: 7.7

What do the screens show for `CCOC(=O)C1=C(C)N(c2ccccc2)C(=O)NC1c1cccc([N+](=O)[O-])c1` (stereo not drawn)?
CHO-K1 Ca ag: 0.4; CHRM1 PAM: -23.2; M1 antag: 68.1*; M1 ag: -8.9; CHO-K1 Ca antag: 0.1; M1 PAM parental: 6.4

How did CCOC(=O)C1CCN(C(=O)COc2ccc(Cl)cc2Cl)CC1 do in these assays?
CHO-K1 Ca ag: 0.7; CHRM1 PAM: -7.2; M1 antag: 16.8; M1 ag: -2.1; CHO-K1 Ca antag: 24.2*; M1 PAM parental: -7.9

How did O=C(NCc1ccccn1)c1ccc(CNS(=O)(=O)c2ccc(F)cc2)cc1 do in these assays?
CHO-K1 Ca ag: 2.2; CHRM1 PAM: 7.7; M1 antag: -3.3; M1 ag: -4.4; CHO-K1 Ca antag: -9.7; M1 PAM parental: 27.3

What do the screens show for `COC(C[C@H]1O[C@H]1[C@@H](O)COCc1ccccc1)OC`?
CHO-K1 Ca ag: -0.3; CHRM1 PAM: -12.6; M1 antag: 39.2*; M1 ag: -6.2; CHO-K1 Ca antag: 1.8; M1 PAM parental: 2.9

What do the screens show for `CC(C)(CO)CNC(=O)CCc1nnc(C2(c3ccc(Cl)cc3)CCC2)o1`?
CHO-K1 Ca ag: -0.1; CHRM1 PAM: 3.1; M1 antag: 0.7; M1 ag: -4.3; CHO-K1 Ca antag: 3.6; M1 PAM parental: -1.1

What do the screens show for `CC(OC(=O)CCCN=C1NS(=O)(=O)c2ccccc21)C(=O)NC1CCCCC1C` (stereo not drawn)?
CHO-K1 Ca ag: 0.1; CHRM1 PAM: 4.7; M1 antag: -2.1; M1 ag: -3.4; CHO-K1 Ca antag: -2.7; M1 PAM parental: 12.3

How did CCOc1ccc(OCCSc2nc3ccccc3[nH]2)cc1 do in these assays?
CHO-K1 Ca ag: 9.2; CHRM1 PAM: -6.5; M1 antag: 10.3; M1 ag: -3.1; CHO-K1 Ca antag: -1.0; M1 PAM parental: 7.1

What do the screens show for `CNCCC=C1c2ccccc2C=Cc2ccccc21`?
CHO-K1 Ca ag: 0.8; CHRM1 PAM: -25.1; M1 antag: 98.0*; M1 ag: -3.9; CHO-K1 Ca antag: 3.9; M1 PAM parental: -2.8

Results for CCN(CC)S(=O)(=O)c1ccc(NC(=O)Nc2cccc(C(F)(F)F)c2)cc1 ?
CHO-K1 Ca ag: 10.5; CHRM1 PAM: -10.6; M1 antag: 29.6*; M1 ag: 2.3; CHO-K1 Ca antag: 27.8*; M1 PAM parental: 0.0

What do the screens show for `COc1ccc(C(C(=O)NC2CCCC2)N(Cc2ccccc2)C(=O)CNC(=O)c2ccco2)cc1` (stereo not drawn)?
CHO-K1 Ca ag: 1.2; CHRM1 PAM: 1.3; M1 antag: 9.7; M1 ag: 1.6; CHO-K1 Ca antag: 32.2*; M1 PAM parental: -3.8

How did O=C(CNC(=O)C1CCCCC1)NCc1ccco1 do in these assays?
CHO-K1 Ca ag: 0.2; CHRM1 PAM: 17.6; M1 antag: -9.2; M1 ag: 0.6; CHO-K1 Ca antag: -9.4; M1 PAM parental: 14.5

How did O=C(c1ccccc1)N1CCN(S(=O)(=O)c2ccccc2)CC1 do in these assays?
CHO-K1 Ca ag: 1.4; CHRM1 PAM: 3.2; M1 antag: 102.0*; M1 ag: -3.4; CHO-K1 Ca antag: -7.9; M1 PAM parental: 20.9

How did CCCCC(=O)OCc1c(-c2cccc(OC)c2)ncc2ccccc12 do in these assays?
CHO-K1 Ca ag: -0.5; CHRM1 PAM: -2.8; M1 antag: 4.6; M1 ag: -9.3; CHO-K1 Ca antag: -9.2; M1 PAM parental: -1.8

What do the screens show for `C=C1C(=O)[C@]23C[C@H]1CC[C@H]2[C@]1(C)[C@@H](O)CC[C@@](C)(C(=O)O)[C@H]1C[C@@H]3O`?
CHO-K1 Ca ag: 0.4; CHRM1 PAM: 2.5; M1 antag: -0.1; M1 ag: -2.7; CHO-K1 Ca antag: 28.7*; M1 PAM parental: -7.1

What do the screens show for `Cn1nc(C(=O)OCC(=O)Nc2cccc(S(=O)(=O)N3CCCC3)c2)c2ccccc2c1=O`?
CHO-K1 Ca ag: 9.7; CHRM1 PAM: -12.6; M1 antag: 11.5; M1 ag: -2.7; CHO-K1 Ca antag: -3.2; M1 PAM parental: 2.8

What do the screens show for `CC1CCCC(NC(=O)c2ccc3c(SCC(=O)O)c4c(nc3c2)CCC4)C1C` (stereo not drawn)?
CHO-K1 Ca ag: 0.4; CHRM1 PAM: -5.5; M1 antag: 39.2*; M1 ag: -1.8; CHO-K1 Ca antag: -10.6; M1 PAM parental: 10.5

How did O=C(OCC1CCCN2CCCCC12)c1ccc2c(c1)OCO2 (stereo not drawn) do in these assays?
CHO-K1 Ca ag: 0.3; CHRM1 PAM: -18.9; M1 antag: 29.1*; M1 ag: -8.8; CHO-K1 Ca antag: 7.0; M1 PAM parental: 4.4

Results for CN(C)c1ccc(/C=C/c2ccc3c4ccccc4ccc3[n+]2-c2ccccc2)cc1 ?
CHO-K1 Ca ag: 15.7*; CHRM1 PAM: -25.5; M1 antag: 64.5*; M1 ag: 2.4; CHO-K1 Ca antag: 40.7*; M1 PAM parental: -12.8

What do the screens show for `CCc1nc2c(OCC(=O)C(C)(C)C)cccn2c1N(C)C(=O)COc1ccccc1`?
CHO-K1 Ca ag: -0.1; CHRM1 PAM: 6.1; M1 antag: -9.1; M1 ag: -5.9; CHO-K1 Ca antag: 0.7; M1 PAM parental: 8.5

How did CC(C)Cn1c(N)c(C(=O)COC(=O)CCc2nc3ccccc3s2)c(=O)n(C)c1=O do in these assays?
CHO-K1 Ca ag: 15.2*; CHRM1 PAM: -9.8; M1 antag: 20.9; M1 ag: -1.8; CHO-K1 Ca antag: 23.0; M1 PAM parental: -10.8
